# Inconclusive results are not listed. The source made the active and inactive calls. The calls were made as follows: active = hit-call score of the fitted dose curve at least 0.9, where 1 is the maximum; inconclusive = response in the unintended direction; inactive = score below 0.9.
# Test: Tanguay_ZF_120hpf_PE_legacy: (Legacy) Oregon State University Tanguay Lab 120 Hour Post-fertilization zebrafish Assay for Pericardial Edema (AID 2283640);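 as to AC50: potency for increased incidence of pericardial edema versus DMSO baseline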
# Outline: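 Tropical 5D wild-type zebrafish embryos were statically exposed until 120 hpf at 28C, with 0.64% DMSO final. Pericardial edema was scored by brightfield as present or absent; endpoints were not scored in dead embryos.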
SMILES,outcome,AC50
COC(=O)CCC(=O)OC,inactive,–
CCCCCCCCCC[N+](C)(C)[O-],inactive,–
CCCC[C@H]1CN(CC2CCOCC2)C(=O)OC12CCN(C1(C)CCN(C(=O)c3c(C)ncnc3C)CC1)CC2,inactive,–
O=C(O)CC(O)(CC(=O)O)C(=O)O,inactive,–
NC(=Nc1ccccc1)Nc1ccccc1,inactive,–
NC=O,inactive,–
CCCCC(CC)CO (centres undefined),inactive,–
COc1ccc(OC(F)(F)F)cc1CN[C@H]1CCCN[C@H]1c1ccccc1,inactive,–
CC(C)c1cccc(C(C)C)c1NC(=O)NS(=O)(=O)c1cc(C(C)(C)O)co1,inactive,–
Cc1cc(Cc2ccc(N)c(C)c2)ccc1N,inactive,–
Cc1ccc(-c2cc(C(F)(F)F)nn2-c2ccc(S(N)(=O)=O)cc2)cc1,inactive,–
O=C(NS(=O)(=O)/C=C/c1cccs1)c1ccc(F)cc1Br,inactive,–
CCc1nc(N)nc(N)c1-c1ccc(Cl)cc1,inactive,–
C/C=C/C=C/C(=O)O,inactive,–
CCCCCCCC(=O)OC,inactive,–
O=C(O)c1[nH]n(-c2ccc(S(=O)(=O)O)cc2)c(=O)c1N=Nc1ccc(S(=O)(=O)O)cc1,inactive,–
CCC(C)N(C)C(=O)c1cc2ccccc2c(-c2ccccc2Cl)n1 (centres undefined),–,6.53 µM (active)
CC(=O)OC1CC(C)OC(C)O1 (centres undefined),inactive,–
Cc1cc(SC2=C(O)C[C@@](CCc3ccc(N)cc3)(C(C)C)OC2=O)c(C(C)(C)C)cc1CO,inactive,–
C#CC(O)C(CC)CCCC (centres undefined),inactive,–
CC(=O)O,inactive,–
O=[Si]=O,inactive,–
O=C(Oc1ccccc1)c1cccc(C(=O)Oc2ccccc2)c1,inactive,–
S=c1[nH]c2ccccc2s1,–,37.6 µM (active)
O=C1CCCCC1,inactive,–
C/C=C/c1ccc(OC)cc1,inactive,–
CN(C)C(=O)NC1(c2ccccc2)CCN(CCC[C@]2(c3ccc(Cl)c(Cl)c3)CCCN(C(=O)c3ccccc3)C2)CC1,inactive,–
Cc1occc(=O)c1O,inactive,–
CCCCCCCCCCCCCCCCO,inactive,–
CC(=O)OCC(COC(C)=O)OC(C)=O,inactive,–

# Test: Tanguay_ZF_120hpf_BRAI_legacy: (Legacy) Oregon State University Tanguay Lab 120 Hour Post-fertilization zebrafish Assay for Brain Malformation (AID 2283641)
# Outline: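 Tropical 5D wild-type zebrafish embryos exposed statically until 120 hpf at 28C, 0.64% DMSO final, sealed and dark. Brain malformation scored present/absent by brightfield at 120 hpf; dead embryos excluded. Trimethyltin chloride 5uM positive control.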
SMILES,outcome,AC50
COC(=O)CCC(=O)OC,inactive,–
CCCCCCCCCC[N+](C)(C)[O-],inactive,–
CCCC[C@H]1CN(CC2CCOCC2)C(=O)OC12CCN(C1(C)CCN(C(=O)c3c(C)ncnc3C)CC1)CC2,inactive,–
O=C(O)CC(O)(CC(=O)O)C(=O)O,inactive,–
NC(=Nc1ccccc1)Nc1ccccc1,inactive,–
NC=O,inactive,–
CCCCC(CC)CO (centres undefined),inactive,–
COc1ccc(OC(F)(F)F)cc1CN[C@H]1CCCN[C@H]1c1ccccc1,inactive,–
CC(C)c1cccc(C(C)C)c1NC(=O)NS(=O)(=O)c1cc(C(C)(C)O)co1,inactive,–
Cc1cc(Cc2ccc(N)c(C)c2)ccc1N,inactive,–
Cc1ccc(-c2cc(C(F)(F)F)nn2-c2ccc(S(N)(=O)=O)cc2)cc1,inactive,–
O=C(NS(=O)(=O)/C=C/c1cccs1)c1ccc(F)cc1Br,inactive,–
CCc1nc(N)nc(N)c1-c1ccc(Cl)cc1,inactive,–
C/C=C/C=C/C(=O)O,inactive,–
CCCCCCCC(=O)OC,inactive,–
O=C(O)c1[nH]n(-c2ccc(S(=O)(=O)O)cc2)c(=O)c1N=Nc1ccc(S(=O)(=O)O)cc1,inactive,–
CCC(C)N(C)C(=O)c1cc2ccccc2c(-c2ccccc2Cl)n1 (centres undefined),inactive,–
CC(=O)OC1CC(C)OC(C)O1 (centres undefined),inactive,–
Cc1cc(SC2=C(O)C[C@@](CCc3ccc(N)cc3)(C(C)C)OC2=O)c(C(C)(C)C)cc1CO,inactive,–
C#CC(O)C(CC)CCCC (centres undefined),inactive,–
CC(=O)O,inactive,–
O=[Si]=O,inactive,–
O=C(Oc1ccccc1)c1cccc(C(=O)Oc2ccccc2)c1,inactive,–
S=c1[nH]c2ccccc2s1,–,40.7 µM (active)
O=C1CCCCC1,inactive,–
C/C=C/c1ccc(OC)cc1,inactive,–
CN(C)C(=O)NC1(c2ccccc2)CCN(CCC[C@]2(c3ccc(Cl)c(Cl)c3)CCCN(C(=O)c3ccccc3)C2)CC1,inactive,–
Cc1occc(=O)c1O,inactive,–
CCCCCCCCCCCCCCCCO,inactive,–
CC(=O)OCC(COC(C)=O)OC(C)=O,inactive,–

# Test: Tanguay_ZF_120hpf_PFIN_legacy: (Legacy) Oregon State University Tanguay Lab 120 Hour Post-fertilization zebrafish Assay for Pectoral Fin Malformation (AID 2283648);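 also: each larva judged yes or no for fin defect by brightfield with dead larvae skipped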
# Outline: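 Dechorionated Tropical 5D wild-type zebrafish embryos, one per well, statically exposed from 6 to 120 hpf at 28C with 0.64% DMSO final. Pectoral fin malformation scored present/absent by brightfield at 120 hpf; not scored in dead embryos.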
SMILES,outcome,AC50
COC(=O)CCC(=O)OC,inactive,–
CCCCCCCCCC[N+](C)(C)[O-],inactive,–
CCCC[C@H]1CN(CC2CCOCC2)C(=O)OC12CCN(C1(C)CCN(C(=O)c3c(C)ncnc3C)CC1)CC2,inactive,–
O=C(O)CC(O)(CC(=O)O)C(=O)O,inactive,–
NC(=Nc1ccccc1)Nc1ccccc1,inactive,–
NC=O,inactive,–
CCCCC(CC)CO (centres undefined),inactive,–
COc1ccc(OC(F)(F)F)cc1CN[C@H]1CCCN[C@H]1c1ccccc1,inactive,–
CC(C)c1cccc(C(C)C)c1NC(=O)NS(=O)(=O)c1cc(C(C)(C)O)co1,inactive,–
Cc1cc(Cc2ccc(N)c(C)c2)ccc1N,inactive,–
Cc1ccc(-c2cc(C(F)(F)F)nn2-c2ccc(S(N)(=O)=O)cc2)cc1,inactive,–
O=C(NS(=O)(=O)/C=C/c1cccs1)c1ccc(F)cc1Br,inactive,–
CCc1nc(N)nc(N)c1-c1ccc(Cl)cc1,inactive,–
C/C=C/C=C/C(=O)O,inactive,–
CCCCCCCC(=O)OC,inactive,–
O=C(O)c1[nH]n(-c2ccc(S(=O)(=O)O)cc2)c(=O)c1N=Nc1ccc(S(=O)(=O)O)cc1,inactive,–
CCC(C)N(C)C(=O)c1cc2ccccc2c(-c2ccccc2Cl)n1 (centres undefined),inactive,–
CC(=O)OC1CC(C)OC(C)O1 (centres undefined),inactive,–
Cc1cc(SC2=C(O)C[C@@](CCc3ccc(N)cc3)(C(C)C)OC2=O)c(C(C)(C)C)cc1CO,inactive,–
C#CC(O)C(CC)CCCC (centres undefined),inactive,–
O=[Si]=O,inactive,–
O=C(Oc1ccccc1)c1cccc(C(=O)Oc2ccccc2)c1,inactive,–
S=c1[nH]c2ccccc2s1,–,10.4 µM (active)
O=C1CCCCC1,inactive,–
C/C=C/c1ccc(OC)cc1,inactive,–
CN(C)C(=O)NC1(c2ccccc2)CCN(CCC[C@]2(c3ccc(Cl)c(Cl)c3)CCCN(C(=O)c3ccccc3)C2)CC1,inactive,–
Cc1occc(=O)c1O,inactive,–
CCCCCCCCCCCCCCCCO,inactive,–
CC(=O)OCC(COC(C)=O)OC(C)=O,inactive,–

# — PubChem BioAssay (EPA / NIEHS)
